# Experimental data reported in article PMC12670160, “A drug-repurposing screen of FDA- and EMA-approved drugs identifies two NF-κB inhibitors active against eumycetoma” (Journal of Antimicrobial Chemotherapy, 2025).
# Where a name gives a salt, the structure may show the parent alone. Among all 5,300 compounds or so, about 130 (2.5%) showed an effect of 50% or more. Only a selection was taken, and strong results are over-represented in it overall.
# Test system: M. mycetomatis strain mm55
# Details: primary screen, metabolic activity vs growth control; 96 h, 2 µM; inhibitor
row,Compound,% viability [%]
1,"O=C(Nc1cc(C(F)(F)F)cc(C(F)(F)F)c1)c1cnc(Cl)nc1C(F)(F)F [ONC0001396, sp100030]",126.3
2,"NCC(=O)O [ONC0001985, glycine]",104.5
3,"c1cnc2cc3c(cc2n1)C1CNCC3C1 [ONC0004813, varenicline tartrate]",83.4
4,"NC(=O)c1nc[nH]c1O [ONC0003682, 5hydroxy1himidazole4carboxamide]",60.3
5,"CCCCCCCCCCCCCCOS(=O)(=O)O [ONC0003317, sodium tetradecyl sulfate]",84.61
6,"Cc1cn([C@@H]2C[C@@H](O)[C@H](CO)O2)c(=O)[nH]c1=O [ONC0004416, telbivudine sebivo tyzeka]",98.41
7,"Nc1nc(=O)n([C@H]2C[C@H](O)[C@@H](CO)O2)cc1Cl [ONC0003690, 5chloro2deoxycytidine]",55.79
8,"CC[C@]12CCCN3CCc4c(n(c5ccccc45)C(=O)C1)[C@@H]32 [ONC0003441, eburnamonine]",44.28
9,"CC(C(=O)O)c1ccc2c(c1)Cc1ccccc1-2 (stereo not drawn) [ONC0003773, cicloprofen]",135.8
10,"CN(C)[C@@H]1C(=O)C(C(N)=O)C(=O)[C@@]2(O)C(=O)C3C(=O)c4c(O)cccc4[C@@](C)(O)[C@H]3C[C@@H]12 (some centres unmarked) [ONC0000563, tetracycline hydrochloride]",113.1
11,"N#Cc1cn([C@@H]2O[C@H](CO)[C@@H](O)[C@H]2O)c2ncnc(N)c12 [ONC0003230, toyocamycin]",99.22
12,"O=C(CCCN1CCC2(CC1)C(=O)NCN2c1ccccc1)c1ccc(F)cc1 [ONC0000014, spiperone]",87.63
13,"CCC(C/C=C/c1ccccc1)(c1ccccc1)N(C)CC1CC1 (stereo not drawn) [ONC0003075, igmesine]",61.21
14,"COc1ccc([C@]2(O)CC[C@@H](N3CC[C@@H](NC(=O)CNC(=O)c4cccc(C(F)(F)F)c4)C3)CC2)cn1 [ONC0000726, incb 3284]",81.5
15,"CC(C)(O)c1ccn2c(-c3ccc(F)c(-c4ccc(F)cc4C#N)c3)cnc2c1F [ONC0001920, tp003]",78.09
16,"COc1c2ccoc2cc2oc(=O)ccc12 [ONC0003294, bergapten]",47.96
17,"COc1ccc(S(=O)(=O)Nc2cc(Cl)cc(Cl)c2OC)cc1N1CCNCC1 [ONC0000041, sb399885]",47.84
18,"NC(=O)c1nc(F)c[nH]c1=O [ONC0003386, favipiravir]",85.13

row,Compound,% viability [%]
1,"C[C@@H]1CC2C3CCC4=CC(=O)C=C[C@]4(C)[C@@]3(F)[C@@H](O)C[C@]2(C)[C@@]1(O)C(=O)CO (stereo partly drawn) [ONC0000416, dexamethasone]",62.67
2,"CC(=O)[C@H]1CC[C@H]2[C@@H]3CC=C4C[C@@H](O)CC[C@]4(C)[C@H]3CC[C@]12C [ONC0003199, pregnenolone]",77.25
3,"O=c1[nH]c(=O)n([C@H]2C[C@H](O)[C@@H](CO)O2)cc1F [ONC0002845, floxuridine]",24.01
4,"CCC(=O)O[C@@H]1CC(=O)O[C@H](C)C/C=C/C=C/[C@H](OC(C)=O)[C@H](C)C[C@H](CC=O)[C@H](O[C@@H]2O[C@H](C)[C@@H](O[C@H]3C[C@@](C)(OC(C)=O)[C@@H](OC(=O)CC)[C@H](C)O3)[C@H](N(C)C)[C@H]2O)[C@H]1OC [ONC0000277, midecamycin acetate]",81.75
5,"O=C(Nc1ccc(Cl)cc1)Nc1ccc(Cl)c(Cl)c1 [ONC0003407, triclocarban]",109.1
6,"CCCCCCc1ccc(O)cc1O [ONC0000355, hexylresorcinol]",72.69
7,"Cc1c(N)nc([C@H](CC(N)=O)NC[C@H](N)C(N)=O)nc1C(=O)N[C@H](C(=O)N[C@H](C)[C@@H](O)[C@H](C)C(=O)N[C@H](C(=O)NCCc1nc(-c2nc(C(=O)NCCC[S+](C)C)cs2)cs1)[C@@H](C)O)[C@@H](O[C@@H]1O[C@@H](CO)[C@@H](O)[C@H](O)[C@@H]1O[C@H]1O[C@H](CO)[C@@H](O)[C@H](OC(N)=O)[C@@H]1O)c1c[nH]cn1 [ONC0004316, bleomycin sulfate]",4.137
8,"Nc1nonc1C(=NO)Nc1ccc(F)c(Cl)c1 [ONC0002386, ido5l]",106.2
9,"CNCCc1c[nH]cn1 [ONC0002580, nalphamethylhistaminedihydrochloride]",77.02
10,"CC(=O)OC1[C@@H](N2CC[N+](C)(C)CC2)C[C@H]2[C@@H]3CC[C@H]4C[C@H](OC(C)=O)[C@@H](N5CC[N+](C)(C)CC5)C[C@]4(C)[C@H]3CC[C@]12C (stereo partly drawn) [ONC0001992, pipecuronium]",103.5
11,"CCOC(=O)c1ccc(NC2CCCCC2)c(N)c1 [ONC0000320, ferrostatin1]",39.11
12,"Cc1oc2nc3c(c(NC(=O)CN4CCCC4=O)c2c1C)CCCC3 [ONC0001218, coluracetam]",81.81
13,"COc1cccc2c1C(=O)c1c(O)c3c(c(O)c1C2=O)C[C@@](O)(C(=O)CO)C[C@@H]3O[C@H]1C[C@H](N)[C@@H](O)[C@H](C)O1 [ONC0004636, epirubicin hydrochloride]",92.65
14,"Cc1cccc(NC(=O)N[C@@H]2N=C(c3ccccc3)c3ccccc3N(CC(=O)c3ccccc3C)C2=O)c1 [ONC0005568, ym022]",88.21
15,"Cc1c(C(=O)NCc2cccnc2)nn(-c2ccc(Cl)cc2Cl)c1-c1ccc(Cl)cc1 [ONC0001432, mj15]",60.06
16,"NS(=O)(=O)OC[C@@H]1C[C@@H](n2ccc3c(N[C@H]4CCc5ccccc54)ncnc32)C[C@@H]1O [ONC0001277, pevonedistat hydrochloride]",68.15
17,"CCC(C)CC(C)CCCCCCCCC(=O)N[C@H]1C[C@@H](O)[C@@H](NCCN)NC(=O)[C@@H]2[C@@H](O)CCN2C(=O)[C@H]([C@H](O)CCN)NC(=O)[C@H]([C@@H](O)[C@H](O)c2ccc(O)cc2)NC(=O)[C@@H]2C[C@@H](O)CN2C(=O)[C@H]([C@@H](C)O)NC1=O (stereo partly drawn) [ONC0002201, caspofungin acetate]",69.7
